# Laboratory results: PubChem BioAssay
# Several values for one entry are separate records, joined by “and”; a condition that tells them apart may be missing. Equal entries are not always repeated. Some structures have more than one record in an assay (separate samples or runs), and their calls can disagree. Activity calls are given as the source filed them.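 The calls were made as follows, unless noted: active = z-score of at least 1.8 in each of two replicates, scored against plate mean and spread of sample wells; inactive = the rest.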
# Legend:
# [1] = Wnt pathway potentiators raising nuclear beta-catenin – imaging, WNT3A-conditioned medium, mouse C2C12, NPC library, primary screen (AID 1117326; in the data active = nuclear beta-catenin stimulation mostly above about 4.2%, no sharp cut-off; inactive = mostly below about 10%); conditions: stronger effect = higher value
# [2] = stimulators of insulin release from INS-1E, primary screen, cell-based, 5 mM glucose, NPC library (AID 1117329;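 active = compound raises insulin release from rat beta cells at 5 mM glucose, no numeric limit stated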); conditions: rat INS-1E insulin secretion, at 10 µM, stronger effect = higher value
# [3] = growth inhibition of GSK3B-pretreated HCT116 cells – cell-based, CellTiter-Glo, 0.2 to 20 µM (AID 1117336;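 active = compounds lowering colon cancer cell viability after pretreatment blocking the GSK3B kinase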); conditions: HCT116 viability after GSK3B inhibitor, at 20 µM, stronger effect = higher value
# [4] = inhibition of endothelial tube formation, primary screen, imaging, VEGF stimulated, CD31 staining, tube area, NPC library (AID 1117340;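 active = compound that reduces growth-factor-driven endothelial tube area in a mixed cell culture, no cutoff stated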); conditions: VEGF-stimulated ADSC/ECFC co-culture, at 10 µM, stronger effect = higher value
# [5] = GLP1 release stimulators, primary, NCI-H716, NPC library (AID 1117341;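 active = compound raises GLP1 secretion from the human gut endocrine cells, with no numeric limit stated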); conditions: NCI-H716 cells, at 10 µM, stronger effect = higher value
# [6] = HCT116 colon cancer cell growth inhibition, primary screen, CellTiter-Glo luminescence, NPC library (AID 1117342;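 active = compounds that lower survival of HCT116 colon cancer cells in the luminescence readout, no numeric limit stated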); conditions: at 20 µM (top of the series)
# [7] = reduced SW480 viability measured with CellTiter-Glo, NPC library, primary (AID 1117343;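 active = compounds that lower viability of the colon cancer cells in the luminescence readout, with no numeric limit stated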); conditions: CellTiter-Glo luminescence; at 20 µM (top of the series)
# [8] = NPC library primary testing for decreased DLD-1 cell viability via CellTiter-Glo (AID 1117346;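 active = compounds that lower survival of DLD-1 colon cancer cells in the luminescence readout, no cutoff given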); conditions: DLD-1 viability, CellTiter-Glo luminescence; at 20 µM (top of the series)
# [9] = biological target: 6-phosphogluconate dehydrogenase, decarboxylating (Homo sapiens) (UniProt P52209); assay: inhibition of human phosphogluconate dehydrogenase – biochemical, recombinant enzyme, NADPH absorbance, primary screen (AID 1159550;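 active = at least 20% inhibition of 6-phosphogluconate dehydrogenase activity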); conditions: recombinant 6PGD, NADPH absorbance 341 nm; at 10 µM; stronger effect = higher value
# 6-phosphogluconate dehydrogenase, decarboxylating (Homo sapiens), sequence (P52209 whole entry, looked up): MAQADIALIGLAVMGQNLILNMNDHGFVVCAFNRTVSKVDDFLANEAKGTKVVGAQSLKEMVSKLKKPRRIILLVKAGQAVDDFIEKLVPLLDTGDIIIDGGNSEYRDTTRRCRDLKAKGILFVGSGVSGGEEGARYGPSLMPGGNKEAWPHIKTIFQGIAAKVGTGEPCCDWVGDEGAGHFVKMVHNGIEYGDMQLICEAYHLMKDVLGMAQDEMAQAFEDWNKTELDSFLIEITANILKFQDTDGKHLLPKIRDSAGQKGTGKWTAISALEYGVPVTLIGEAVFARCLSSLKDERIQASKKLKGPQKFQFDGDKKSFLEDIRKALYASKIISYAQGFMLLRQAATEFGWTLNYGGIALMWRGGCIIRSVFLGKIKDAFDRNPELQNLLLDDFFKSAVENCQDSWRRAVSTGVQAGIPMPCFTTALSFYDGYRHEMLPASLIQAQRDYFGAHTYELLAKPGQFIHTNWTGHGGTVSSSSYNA
# [10] = EMT-state selective cytotoxicity in co-culture – imaging, PC-3E GFP, TEM4-18 mCherry, primary screen (AID 1345086;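 active = compounds killing one labelled cell type while sparing the other, by normalised counts and ratio limits, not self-fluorescent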;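 as to all read-outs here: cells exposed to compound for 72 h before imaging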;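 as to red/green cell ratio (normalised): normalised mesenchymal count divided by normalised epithelial count so high means epithelial killing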); conditions: PC-3E GFP / TEM4-18 mCherry co-culture, imaging cell counts, at 1 µM; for red/green cell ratio (normalised): actives lie on both sides
# [11] = system: Aerobactin synthetase IucA (Klebsiella pneumoniae hvKP1); assay: IucA enzyme inhibition, primary screen, biochemical, Spectrum library (AID 1346200; call rule not given here;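 also: 100% = wells without compound and 0% = wells lacking enzyme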); conditions: malachite green pyrophosphate, A620, at 8 µM, stronger effect = lower value
# [12] = MELAS cybrid and Rieske KO viability enhancers – cell-based, MELAS cybrids, Rieske KO mouse fibroblasts, CellTiter-Glo, primary screen (AID 1508586;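 active = mean z-score across replicates of 1.96 or higher in either the MELAS or the Rieske mutant cell line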;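 also: z relative to plate mean and SD of compound and empty wells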); conditions: low glucose
# [13] = biological target: NAD(+) hydrolase SARM1 (Homo sapiens) (UniProt Q6SZW1); assay: blocking NAD cleavage by SARM1 SAM-TIR – cell lysate, NAD-Glo luminescence (AID 1508614;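 active = compound whose remaining NAD level is above about 45 nM, limit read from the data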;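 also: higher remaining NAD means stronger inhibition of SARM1 NADase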); conditions: SAM-TIR HEK293T lysate NADase, at 1 µM, stronger effect = higher value
# NAD(+) hydrolase SARM1 (Homo sapiens), sequence (Q6SZW1 whole entry, looked up, the tested form may be a part): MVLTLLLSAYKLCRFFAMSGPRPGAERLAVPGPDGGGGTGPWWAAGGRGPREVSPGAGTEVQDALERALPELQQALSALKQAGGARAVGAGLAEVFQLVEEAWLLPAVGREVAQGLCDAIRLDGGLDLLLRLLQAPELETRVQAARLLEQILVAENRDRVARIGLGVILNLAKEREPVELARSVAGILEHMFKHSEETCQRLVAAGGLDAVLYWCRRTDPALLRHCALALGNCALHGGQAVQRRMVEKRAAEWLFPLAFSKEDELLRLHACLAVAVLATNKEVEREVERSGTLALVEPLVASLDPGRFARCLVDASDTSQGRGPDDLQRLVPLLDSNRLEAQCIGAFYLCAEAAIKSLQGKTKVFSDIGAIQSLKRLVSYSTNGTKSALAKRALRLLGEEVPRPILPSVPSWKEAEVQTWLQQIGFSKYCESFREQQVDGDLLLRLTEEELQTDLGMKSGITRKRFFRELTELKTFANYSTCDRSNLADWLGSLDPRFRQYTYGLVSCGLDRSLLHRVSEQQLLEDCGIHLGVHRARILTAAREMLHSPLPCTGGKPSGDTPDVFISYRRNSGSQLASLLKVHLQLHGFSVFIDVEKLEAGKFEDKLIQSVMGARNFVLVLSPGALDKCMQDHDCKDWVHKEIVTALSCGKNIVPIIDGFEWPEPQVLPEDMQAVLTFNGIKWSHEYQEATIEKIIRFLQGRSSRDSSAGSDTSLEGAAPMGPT
# [14] = biological target: Mitogen-activated protein kinase 7 (Homo sapiens) (UniProt Q13164); assay: Gal4-ERK5 driven luciferase induction – cell-based, HTS, primary screen (AID 1508626;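 active = luciferase signal above three times the same-plate solvent-only control wells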;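 also: luciferase driven by Gal4-ERK5 fusion binding five Gal4 sites before minimal TATA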); conditions: HeLa Gal4-ERK5 transactivation, 18 h, at 5 µM, stronger effect = higher value
# Mitogen-activated protein kinase 7 (Homo sapiens), sequence (Q13164 whole entry, looked up, the tested form may be a part): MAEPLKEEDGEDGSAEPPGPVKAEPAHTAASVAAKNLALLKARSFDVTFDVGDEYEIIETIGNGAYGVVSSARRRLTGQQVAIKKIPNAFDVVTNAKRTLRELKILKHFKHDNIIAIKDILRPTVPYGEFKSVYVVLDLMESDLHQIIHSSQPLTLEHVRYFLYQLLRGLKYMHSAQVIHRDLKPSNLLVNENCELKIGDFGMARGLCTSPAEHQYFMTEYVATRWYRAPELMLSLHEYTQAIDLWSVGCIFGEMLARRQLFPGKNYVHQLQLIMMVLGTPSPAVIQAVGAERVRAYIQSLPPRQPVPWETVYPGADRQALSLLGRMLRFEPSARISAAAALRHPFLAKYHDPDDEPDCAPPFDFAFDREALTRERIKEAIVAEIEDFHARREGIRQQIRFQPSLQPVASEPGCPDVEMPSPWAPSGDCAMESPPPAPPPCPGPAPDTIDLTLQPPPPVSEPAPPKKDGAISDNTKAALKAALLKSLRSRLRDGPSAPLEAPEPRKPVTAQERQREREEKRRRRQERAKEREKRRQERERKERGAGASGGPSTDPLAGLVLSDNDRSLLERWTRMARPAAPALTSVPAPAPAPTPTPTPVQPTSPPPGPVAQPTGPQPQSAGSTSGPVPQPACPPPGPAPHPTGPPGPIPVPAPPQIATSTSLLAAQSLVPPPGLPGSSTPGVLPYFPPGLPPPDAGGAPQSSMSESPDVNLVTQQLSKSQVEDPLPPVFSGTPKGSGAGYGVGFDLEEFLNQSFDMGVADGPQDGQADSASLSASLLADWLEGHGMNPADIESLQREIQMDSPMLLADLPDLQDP
# [15] = galactose survival enhancers in mitochondrial complex I cybrids – cell-based, galactose medium, ATP luminescence, primary screen (AID 1645843); conditions: complex I mutant cybrid cells, 72 h, stronger effect = higher value;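 also: positive z means more ATP and so rescue of galactose-driven cybrid death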
# [16] = yeast 75Q aggregation reduction – 75Q-TubU reporter (AID 1593); conditions: Yeast 75Q polyglutamine aggregation reporter
# [17] = blockers of cytochrome c efflux from mitochondria – biochemical, purified mitochondria (AID 1603); conditions: stronger effect = lower value;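 also: mouse liver mitochondria challenged with calcium chloride; signal normalized to the plate average as 100%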
# [18] = polyglutamine aggregate formation blockers (AID 1604); conditions: polyglutamine-induced protein aggregation inhibition assay; stronger effect = higher value; tested at 2.5 µM
# [19] = viability loss with induced miR-34 in A549 – imaging, A549 dox-inducible miR-34, nuclei and caspase counts, primary screen (AID 1347080;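 active = compounds whose cell count with miR-34 switched on is under 0.7 times the count with it off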); conditions: A549 miR-34 inducible, Hoechst nuclei count, 48 h
# [20] = P. berghei load reduction in hepatocytes – cell-based, HepG2, luciferase luminescence, HepG2 viability, primary screen (AID 624349; in the data active = parasite load remaining mostly below about 12%, no sharp cut-off; inactive = mostly above about 10%;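 also: 100% = mean of DMSO negative control wells on the same plate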); conditions: P. berghei liver stage in HepG2, luciferase luminescence, concentration not given here; parasite load remaining: stronger effect = lower value; viability: measured here: HepG2 viability without parasites
# [21] = measured here: epithelial PC-3E GFP cell survival
# [22] = measured here: mesenchymal TEM4-18 mCherry cell survival
# [23] = MELAS cybrid survival, CellTiter-Glo 48 h, stronger effect = higher value
# [24] = Rieske KO mouse fibroblast survival, CellTiter-Glo 72 h
# [25] = measured here: relative caspase fold change +Dox/-Dox
# [26] = measured here: total cells with miR-34 induction, stronger effect = lower value
# [27] = measured here: total cells without miR-34 induction
compound,measurement,setting,value
COc1ccc(C(CN(C)C)C2(O)CCCCC2)cc1 (centres undefined),nuclear beta-catenin stimulation,[1]; at 10 µM,3.1% (inactive)
same,nuclear beta-catenin stimulation,"[1]; stimulation, at 2 µM",1.4%
same,insulin secretion stimulation,[2],2.1% (inactive)
same,viability decrease,[3],-40% (inactive)
same,tube area decrease,[4],1.5% (inactive)
same,GLP1 secretion stimulation,[5],4.1% (inactive)
same,inhibition of viability,[6],-3.77% (inactive)
same,viability decrease (inhibition),[7],-4% (inactive)
same,viability decrease (inhibition),[8],-3.8% (inactive)
same,inhibition,[9],-0.228% (inactive)
same,red/green cell ratio (normalised),"[10]; counts scaled to control wells, 1 = unselective",1.25 (inactive)
same,normalised cell number,[10]; [21],1.01
same,normalised cell number,[10]; [22],1.26
same,activity remaining,[11],123% (inactive)
same,z-score,[12]; [23],2.81 (active) and 0.624 (inactive) and -0.216 (inactive)
same,z-score,[12]; [24],-2.19 and 0.0731 and -0.394
same,remaining NAD,[13],10 nM (inactive)
same,luciferase signal,[14],48 AU (inactive)
same,z-score,[15],-0.07 (inactive) and 0.705 (inactive) and 0.625 (inactive)
COC(=O)C1=CCCN(C)C1,score,[16],1.73
same,cytochrome c release ratio,[17],0.68
same,inhibition of aggregation,[18],81.4%
same,nuclear beta-catenin stimulation,[1]; at 10 µM,4.2% (inactive)
same,nuclear beta-catenin stimulation,"[1]; stimulation, at 2 µM",2.3%
same,insulin secretion stimulation,[2],-0.6% (inactive)
same,viability decrease,[3],-6.9% (inactive)
same,tube area decrease,[4],25.2% (inactive)
same,GLP1 secretion stimulation,[5],-0.8% (inactive)
same,inhibition of viability,[6],-3.33% (inactive)
same,viability decrease (inhibition),[7],8.4% (inactive)
same,viability decrease (inhibition),[8],-18.9% (inactive)
same,inhibition,[9],-2.35% (inactive)
same,red/green cell ratio (normalised),[10],1.16 (inactive)
same,normalised cell number,[10]; [21],0.91
same,normalised cell number,[10]; [22],1.07
same,activity remaining,[11],112% (inactive)
same,z-score,[12]; [23],-0.328 (inactive)
same,z-score,[12]; [24],0.482
same,remaining NAD,[13],10 nM (inactive)
same,luciferase signal,[14],52 AU (inactive)
same,z-score,[15],-0.47 (inactive)
CC1(C)S[C@@H]2[C@H](N)C(=O)N2[C@@H]1C(=O)O,nuclear beta-catenin stimulation,[1]; at 10 µM,0.4% (inactive)
same,nuclear beta-catenin stimulation,"[1]; stimulation, at 2 µM",3%
same,insulin secretion stimulation,[2],-0.3% (inactive)
same,viability decrease,[3],-4.5% (inactive)
same,tube area decrease,[4],7.5% (inactive)
same,GLP1 secretion stimulation,[5],0% (inactive)
same,inhibition of viability,[6],2.1% (inactive)
same,viability decrease (inhibition),[7],6.9% (inactive)
same,viability decrease (inhibition),[8],-4.4% (inactive)
ClCCN1CCCC1,nuclear beta-catenin stimulation,[1]; at 10 µM,0.7% (inactive)
same,nuclear beta-catenin stimulation,"[1]; stimulation, at 2 µM",-0.2%
same,insulin secretion stimulation,[2],4% (inactive)
same,viability decrease,[3],5.1% (inactive)
same,tube area decrease,[4],9.9% (inactive)
same,GLP1 secretion stimulation,[5],-2.4% (inactive)
same,inhibition of viability,[6],-8.3% (inactive)
same,viability decrease (inhibition),[7],8.7% (inactive)
same,viability decrease (inhibition),[8],8.5% (inactive)
O=c1[nH]c2ccccc2n1C1CCN(CCCC(c2ccc(F)cc2)c2ccc(F)cc2)CC1,score,[16],1.1
same,cytochrome c release ratio,[17],1.41
same,inhibition of aggregation,[18],38.1%
same,nuclear beta-catenin stimulation,[1]; at 10 µM,7.8% (inactive)
same,nuclear beta-catenin stimulation,"[1]; stimulation, at 2 µM",0.2%
same,insulin secretion stimulation,[2],0.4% (inactive)
same,viability decrease,[3],98.9% (active)
same,tube area decrease,[4],108% (active)
same,GLP1 secretion stimulation,[5],-4.5% (inactive)
same,inhibition of viability,[6],99.6% (active)
same,viability decrease (inhibition),[7],102% (active)
same,viability decrease (inhibition),[8],99.3% (active)
same,inhibition,[9],13.7% (inactive)
same,red/green cell ratio (normalised),[10],0.96 (inactive)
same,normalised cell number,[10]; [21],1.24
same,normalised cell number,[10]; [22],1.19
same,activity remaining,[11],128% (inactive)
same,z-score,[12]; [23],0.83 (inactive) and 0.29 (inactive)
same,z-score,[12]; [24],0.702 and -0.0813
same,remaining NAD,[13],10 nM (inactive)
same,luciferase signal,[14],68 AU (inactive)
same,z-score,[15],-1.29 (inactive) and -1.18 (inactive) and -2 (inactive)
O=c1[nH]c2ccccc2n1CCCN1CCC(n2c(=O)[nH]c3cc(Cl)ccc32)CC1,nuclear beta-catenin stimulation,[1]; at 10 µM,3.1% (inactive)
same,nuclear beta-catenin stimulation,"[1]; stimulation, at 2 µM",0.9%
same,insulin secretion stimulation,[2],41.9% (active)
same,viability decrease,[3],-17.1% (inactive)
same,tube area decrease,[4],12.9% (inactive)
same,GLP1 secretion stimulation,[5],6.8% (inactive)
same,inhibition of viability,[6],13.1% (inactive)
same,viability decrease (inhibition),[7],13.8% (inactive)
same,viability decrease (inhibition),[8],15.8% (inactive)
same,inhibition,[9],2.55% (inactive)
same,red/green cell ratio (normalised),[10],1.2 (inactive)
same,normalised cell number,[10]; [21],0.91
same,normalised cell number,[10]; [22],1.1
same,activity remaining,[11],117% (inactive)
same,z-score,[12]; [23],-0.488 (inactive) and -0.032 (inactive) and 1.25 (inactive)
same,z-score,[12]; [24],0.597 and -0.334 and 1.01
same,remaining NAD,[13],10 nM (inactive)
same,luciferase signal,[14],44 AU (inactive)
same,z-score,[15],-0.92 (inactive) and -0.455 (inactive) and -0.075 (inactive)
CCCCCCCCC(=O)NCc1ccc(O)c(OC)c1,nuclear beta-catenin stimulation,[1]; at 10 µM,2.1% (inactive)
same,nuclear beta-catenin stimulation,"[1]; stimulation, at 2 µM",1.1%
same,insulin secretion stimulation,[2],-0.6% (inactive)
same,viability decrease,[3],4.5% (inactive)
same,tube area decrease,[4],21.4% (inactive)
same,GLP1 secretion stimulation,[5],4% (inactive)
same,inhibition of viability,[6],1.8% (inactive)
same,viability decrease (inhibition),[7],49.7% (inactive)
same,viability decrease (inhibition),[8],11.7% (inactive)
same,inhibition,[9],-12.3% (inactive)
same,activity remaining,[11],92.7% (inactive)
same,remaining NAD,[13],10 nM (inactive)
same,luciferase signal,[14],52 AU (inactive)
CCOP(=S)(OCC)Oc1ccc2c(C)c(Cl)c(=O)oc2c1,nuclear beta-catenin stimulation,[1]; at 10 µM,8.6% (inactive)
same,nuclear beta-catenin stimulation,"[1]; stimulation, at 2 µM",1.6%
same,insulin secretion stimulation,[2],-1.3% (inactive)
same,viability decrease,[3],-12.5% (inactive)
same,tube area decrease,[4],41% (active)
same,GLP1 secretion stimulation,[5],2.3% (inactive)
same,inhibition of viability,[6],-16% (inactive)
same,viability decrease (inhibition),[7],-55% (inactive)
same,viability decrease (inhibition),[8],-8.8% (inactive)
same,inhibition,[9],6.24% (inactive)
same,red/green cell ratio (normalised),[10],1.09 (inactive)
same,normalised cell number,[10]; [21],0.91
same,normalised cell number,[10]; [22],0.99
same,fold change,[19]; stronger effect = lower value,0.908 (inactive)
same,fold change,[19]; [25],1.03
same,cell count,[19]; [26],8520
same,cell count,[19]; [27],9380
same,remaining NAD,[13],10 nM (inactive)
same,luciferase signal,[14],72 AU (inactive)
CCC1(CC)C(=O)C=CNC1=O,score,[16],0.96 and 1.19
same,cytochrome c release ratio,[17],1.06 and 0.67
same,inhibition of aggregation,[18],63.5% and 88.5%
same,parasite load remaining,[20],98.5% (inactive) and 80.5% (inactive)
same,viability,[20],103% and 91.2%
same,nuclear beta-catenin stimulation,[1]; at 10 µM,-0.7% (inactive)
same,nuclear beta-catenin stimulation,"[1]; stimulation, at 2 µM",-1.5%
same,insulin secretion stimulation,[2],0.8% (inactive)
same,viability decrease,[3],-18% (inactive)
same,tube area decrease,[4],-3.8% (inactive)
same,GLP1 secretion stimulation,[5],-1.4% (inactive)
same,inhibition of viability,[6],-8.6% (inactive)
same,viability decrease (inhibition),[7],4.3% (inactive)
same,viability decrease (inhibition),[8],-15.1% (inactive)
same,inhibition,[9],8.27% (inactive)
same,red/green cell ratio (normalised),[10],0.86 (inactive)
same,normalised cell number,[10]; [21],1.13
same,normalised cell number,[10]; [22],0.97
same,activity remaining,[11],115% (inactive)
same,fold change,[19]; stronger effect = lower value,0.859 (inactive)
same,fold change,[19]; [25],1.13
same,cell count,[19]; [26],8380
same,cell count,[19]; [27],9750
same,z-score,[12]; [23],0.0321 (inactive)
same,z-score,[12]; [24],-1.05
same,remaining NAD,[13],10 nM (inactive)
same,luciferase signal,[14],36 AU (inactive)
